Test results reported in PubChem BioAssay AID493169 (National Center for Advancing Translational Sciences (NCATS), 2011).
Results filed as inconclusive are left out. Where a call stands in place of a potency, no number is given. Activity calls are given as the source filed them. The call rests on the fitted dose curve; in most records, active means well fitted inhibition curve with a large enough effect; inconclusive means small, poorly fitted or top-dose-only effect; inactive means flat fitted curve, though single readings scatter.

Experiment: CHOP2 Reporter Counterscreen Assay for Inhibitors of Ubiquitin-specific Protease USP2a;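 further: activated enterokinase alone at 50 pM in a cell-free format rather than USP2a or CHOP2; nearly all actives have a fitted effect of over 55% in size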
Conditions: purified enterokinase, fluorogenic substrate, 485/531 nm; series mostly up to 38.3 µM
Source text: NIH Molecular Libraries Probe Centers Network [MLPCN] NIH Chemical Genomics Center [NCGC] MLPCN Grant: XO1-MH079852-01 PI Name: Nicholson, Ben. Progenra Inc, Malvern, PA NCGC Assay Overview: Homeostasis of cellular proteins is maintained through a combination of synthesis and degradation. The pathway that accounts for the majority of protein degradation is the ubiquitin-proteasomal pathway. Ubiquitin (Ub) is highly conserved in all cells and the generation of a multi-Ub chain typically targets proteins for degradation by the proteasome. However, ubiquitination is highly reversible and dynamic. Deubiquitination, the reverse process, is catalyzed through the action of enzymes referred to as isopeptidases or deubiquitinating enzymes (DUBs). This group of enzymes is collectively responsible for maintaining adequate pools of free ubiquitin and regulating the ubiquitination status of cellular proteins. The class of DUBs referred to as the ubiquitin-specific proteases (USP) family functions endoproteolytically to cleave Ub chains from a wide range of protein substrates. USP2a deubiquitinates fatty acid synthase (FASN) which has recently been identified as an emerging oncology target. To identify inhibitors of USP2a a cell-free assay was employed. This assay is a counterscreen against the reporter enzyme used to measure USP2a activity in the primary qHTS assay. The reporter enzyme is a protease (enterokinase, EK; EC 3.4.21.9), which is activated when a Ub sequence is cleaved by USP2a. The counterscreen assay is performed in the same buffer and conditions as the primary USP2a coupled assay but uses fully activated EK alone. The assay gives a fluorescent read-out at excitation/emission wavelengths of 485/531. The assay was provided by Progenra, Inc. and has been licensed for sale by LifeSensors, Inc.
NCGC Assay Protocol: The assay buffer, prepared fresh at the day of the assay, contains 20mM Tris-HCl pH 8.0, 2mM CaCl2, 2mM beta-Mercaptoethanol, 0.05% CHAPS. 3uL of 100 pM EK (50 pM final) was dispensed into a medium-binding black solid Kalypsys 1,536 well plate using the Kalypsys dispenser. The assay plate was then pinned with 23nL compounds in DMSO with the Kalypsys pintool in columns 5-48 (0.3% final DMSO concentration). The negative control was buffer/DMSO only in column 3. The assay plate is incubated at RT for 30min. Subsequently, 3uL of reporter substrate (25nM final) were dispensed into the plate using the Kalypsys dispenser. Plates were read after 10 min at RT on a ViewLux (Perkin Elmer) plate reader using the following wavelengths: Ex 485nm /Em 531nm. Data were normalized to the AC100 inhibition (buffer alone). Concentration-response curves were fitted to the normalized data and the concentration-response curves were then classified based on curve quality (r2), response magnitude and degree of measured activity. The time zero reading was used to flag fluorescence artifacts.
Potency means the concentration at half of the fitted maximal effect.

Row | SMILES | Potency
1 | O=C(CNC(=O)C1CCCCC1)NC1=NCCS1 | inactive
2 | COC(=O)CCC(=O)Nc1sc2c(c1C#N)CCCC2 | inactive
3 | O=C(COC(=O)c1ccc(F)c(S(=O)(=O)N2CCOCC2)c1)c1ccccc1 | inactive
4 | O=C(NCCC1=CCCCC1)C1CCCN(S(=O)(=O)c2cnc[nH]2)C1 (stereo not given) | inactive
5 | N=C1/C(=C\c2ccc(-c3cccc(Cl)c3)o2)C(=O)N=C2SC=C(c3ccccc3)N12 | inactive
6 | O=C(Nc1ccc(N2CCCC2)cc1)c1cccc(-c2cc3ccccc3oc2=O)c1 | inactive
7 | C=CCSC1=N/C(=C\C=C\c2ccco2)C(=O)S1 | 7.94 µM (active)
8 | O=C(CSc1ccc(Br)c2cccc(Cl)c12)Nc1ccc(S(=O)(=O)Nc2nccs2)cc1 | 11.2 µM (active)
9 | Nc1cc(N)nc(SCC(=O)N2CCCCC2)n1 | inactive
10 | CCN(CC)S(=O)(=O)c1ccc(Cl)c(NC(=O)COC(=O)c2c(C)noc2C)c1 | inactive
11 | O=c1oc2ccccc2n1Cn1c(=O)oc2ccccc21 | inactive
12 | C=CCn1c(N)c(C(=O)NCc2cccnc2)sc1=S | inactive
13 | C/C(=N/NC(=O)c1cc2ccccc2cc1O)C1C(=O)c2ccccc2C1=O | inactive
14 | CCC1SC2=NC(C)=C(C(=O)OCCOC)C(c3ccc(C(=O)OC)cc3)N2C1=O (stereo not given) | inactive
15 | O=C(CSc1nc2ccccc2s1)NCCCN1CCOCC1 | inactive
16 | CC1=NN(c2ccc(C)cc2)C(=O)/C1=C/c1ccc(-c2cc([N+](=O)[O-])ccc2O)o1 | 11.2 µM (active)
17 | N#Cc1cc(Sc2ccccn2)c(Sc2ccccn2)cc1C#N | inactive
18 | CCCCOC1(c2ccccc2)NC(=S)NN=C1c1ccccc1 (stereo not given) | inactive
19 | N#CNC(=Nc1cccc(F)c1)SCc1cccc(F)c1 | inactive
20 | CCOC(=O)C1CCN(C(=O)COC(=O)c2c(C)c(CC)nc3ccccc23)CC1 | inactive

Row | SMILES | Potency
21 | CCN1C(=O)CSc2ccc(C(=O)NC3CCCCC3)cc21 | inactive
22 | COc1cc(/C=C(/C(=O)c2cccs2)c2nc3ccccc3[nH]2)ccc1O | inactive
23 | COc1ccc(NC(=S)NC(=O)/C=C/c2ccco2)cc1 | inactive
24 | Cc1noc(/C=C/NCc2cccnc2)c1S(=O)(=O)N(C)CC(=O)N1CCc2ccccc21 | inactive
25 | CCCCc1ccc(/C=C2/C(=O)ON=C2c2ccccc2)s1 | inactive
26 | CCOc1ccc(NC(=O)CSc2nnc(Cn3c(=O)sc4ccccc43)n2C)cc1 | inactive
27 | NC(=O)CC(NC(=O)Cc1ccc(Br)cc1)c1ccc(N2CCC(Cc3ccccc3)CC2)c([N+](=O)[O-])c1 (stereo not given) | inactive
28 | CCCCCCCCCCCCCCCCn1cc[n+](C)c1 | 10 µM (active)
29 | O=C(O)CC1(CC(=O)Nc2ccc3ccccc3c2)CCCCC1 | inactive
30 | Cc1ccc(-c2ccc(CCC(=O)O)n2NC(=O)c2cccs2)cc1 | inactive
31 | COc1ccc(NC(=O)c2cc(-c3ccco3)nc3ccccc23)cc1S(=O)(=O)N1CCOCC1 | 5.62 µM (active)
32 | Cc1nc(NC(C)C)c2cnn(CCc3ccccc3)c2n1 | inactive
33 | Cc1ccc(S(=O)(=O)N2[C@@H](c3ccccc3F)C(C(=O)O)=CC[C@H]2c2ccc(Cl)c(Cl)c2)cc1 | inactive
34 | Fc1ccc(-c2nnn(Cc3nc4ccccc4s3)n2)cc1 | inactive
35 | Cc1noc(NS(=O)(=O)c2ccc(N/C=C\C(=O)c3cccc4ccccc34)cc2)c1C | inactive
36 | O=S(=O)(NC1CCSc2ccccc21)c1ccccc1 (stereo not given) | inactive
37 | COc1ccc(/C=C(\NC(=O)c2ccc(OC)c(OC)c2)C(=O)N2CCN(C)CC2)cc1 | inactive
38 | COc1ccc(S(=O)(=O)N(C)CC(=O)Nc2cccc(C(C)=O)c2)cc1Cl | inactive
39 | Cc1ccc(C(=O)c2coc3c2C(=O)C(=O)c2ccccc2-3)cc1 | inactive
40 | C#CCOCCOCCOCCNc1nc(N2CCN(C(=O)CCCCCCCCCCNC(=O)Cn3cc(C[C@@H](C)O)nn3)CC2)nc(N2CCN(C(=O)CCCCCCCCCCNC(=O)[C@@H]([C@H](C)CC)n3cc(CCCCCN)nn3)CC2)n1 | 5.62 µM (active)
